Reference: PubChem BioAssay (NCATS)
Records with an inconclusive call do not appear. Calls of active or inactive are those of the source. The call rests on the fitted dose curve; in most records, active means well fitted inhibition curve with a large enough effect; inconclusive means small, poorly fitted or top-dose-only effect; inactive means flat fitted curve, though single readings scatter.

Key:
Assay in all cases: qHTS profiling for inhibitors of Plasmodium falciparum proliferation (AID 504749); further: nearly all actives have a fitted effect of over 60% in size
Conditions in all cases: P. falciparum in erythrocytes, SYBR Green DNA, 72 h; series mostly up to 28.7 µM
CP237 = tested on: CP237
Summary of the method: (§1)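 SYBR Green fluorescence (ex 485 nm, em 535 nm) reports parasite DNA after 72 h compound exposure of infected red cells at 0.3% parasitemia, 2.5% hematocrit; signal normalized to 0.29 uM artemisinin and vehicle wells.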

CP238 = tested on: CP238
Summary of the method: as §1

CP247 = tested on: CP247
Summary of the method: as §1

CP250 = tested on: CP250
Summary of the method: as §1

CP252 = tested on: CP252
Summary of the method: as §1

CP256 = tested on: CP256
Summary of the method: as §1

CP260 = tested on: CP260
Summary of the method: as §1

CP262 = tested on: CP262
Summary of the method: as §1

CP265 = tested on: CP265
Summary of the method: as §1

CP266 = tested on: CP266
Summary of the method: as §1

Measured: Potency
Potency means the concentration at half of the fitted maximal effect.

Cc1ccnc2c1NC(=O)c1cccnc1N2C1CC1
inactive: all assays above

CC(C)OC(=O)C(C(=O)OC(C)C)=C1SC=CS1
inactive: all assays above

O=C(O)c1cc(=O)[nH]c(=O)[nH]1
inactive: all assays above

NC(=O)N1c2ccccc2CC(=O)c2ccccc21
not listed: CP262
inactive: all other assays above

COc1cc(NCc2ccc3nc(N)nc(N)c3c2C)cc(OC)c1OC
active: CP237 0.141 µM | CP238 0.631 µM | CP247 0.447 µM | CP250 0.794 µM | CP252 0.251 µM | CP256 0.316 µM | CP260 0.158 µM | CP262 0.169 µM | CP265 3.16 µM | CP266 4.26 µM

CC(C)NCC(O)c1ccc(NS(C)(=O)=O)cc1 (configuration not stated)
inactive: all assays above

Cc1nnc(NS(=O)(=O)c2ccc(N)cc2)s1
inactive: all assays above

Nc1[nH]c(=O)ncc1F
inactive: all assays above

O=NN(CCCl)C(=O)NC1CCCCC1
inactive: all assays above

CC[C@H](C)C(=O)O[C@H]1C[C@@H](C)C=C2C=C[C@H](C)[C@H](CC[C@@H]3C[C@@H](O)CC(=O)O3)[C@H]21
inactive: all assays above

CN(CCOc1ccc(CC2SC(=O)NC2=O)cc1)c1ccccn1 (configuration not stated)
inactive: all assays above

C#CCN[C@@H]1CCc2ccccc21
inactive: all assays above

Nc1nc(N)c2nc(CNc3ccc(C(=O)NC(CCC(=O)O)C(=O)O)cc3)cnc2n1 (configuration not stated)
inactive: all assays above

O=P(O)(O)C(O)(Cc1cccnc1)P(=O)(O)O
inactive: all assays above

N=C(N)c1ccc(OCCCCCOc2ccc(C(=N)N)cc2)cc1
active: CP237 0.251 µM | CP238 2.24 µM | CP247 1.12 µM | CP250 2.51 µM | CP252 2 µM | CP256 0.501 µM | CP260 2 µM | CP262 0.757 µM | CP265 2.82 µM | CP266 1.69 µM

OC(Cn1cncn1)(Cn1cncn1)c1ccc(F)cc1F
inactive: all assays above

CNCC[C@H](Oc1cccc2ccccc12)c1cccs1
active: CP237 10 µM | CP260 8.91 µM
inactive: CP266

CCn1cc(C(=O)O)c(=O)c2cc(F)c(N3CCNCC3)nc21
inactive: CP238 | CP247 | CP250 | CP262 | CP265

O=C(O)c1cn(C2CC2)c2cc(N3CCNCC3)c(F)cc2c1=O
inactive: CP247

CCOC(=O)c1ccc(OC(=O)CCCCCN=C(N)N)cc1
not listed: CP260 | CP265
inactive: all other assays above

COc1c(N2CCNC(C)C2)c(F)cc2c(=O)c(C(=O)O)cn(C3CC3)c12 (configuration not stated)
not listed: CP250 | CP256 | CP262
inactive: all other assays above

COc1cccc(N(C)C(=S)Oc2ccc3c(c2)CCCC3)n1
not listed: CP260
inactive: all other assays above

O=S(=O)(O)CCS
not listed: CP260
inactive: all other assays above

CN1CCCC(n2nc(Cc3ccc(Cl)cc3)c3ccccc3c2=O)CC1 (configuration not stated)
inactive: CP238 | CP250 | CP252 | CP256 | CP262 | CP266

CCn1cc(C(=O)O)c(=O)c2cc(F)c(N3CCNCC3)cc21
inactive: CP238 | CP247 | CP250 | CP262 | CP265

C1CCC(C(CC2CCCCN2)C2CCCCC2)CC1 (configuration not stated)
inactive: CP262
active: CP237 7.94 µM | CP247 11.2 µM | CP250 12.6 µM | CP252 11.2 µM | CP256 10 µM | CP260 8.91 µM | CP266 15.1 µM

COc1ccc(C(=O)CC(=O)c2ccc(C(C)(C)C)cc2)cc1
not listed: CP237 | CP260
inactive: all other assays above

CCCc1nc(C)c2c(=O)[nH]c(-c3cc(S(=O)(=O)N4CCN(CC)CC4)ccc3OCC)nn12
not listed: CP237 | CP260 | CP266
inactive: all other assays above

CCOC(=O)c1ccc(C#Cc2ccc3c(c2)C(C)(C)CCS3)nc1
inactive: CP237 | CP238 | CP252 | CP262 | CP266

CC(C)(Sc1cc(C(C)(C)C)c(O)c(C(C)(C)C)c1)Sc1cc(C(C)(C)C)c(O)c(C(C)(C)C)c1
active: CP260 3.55 µM
not listed: CP237 | CP262
inactive: all other assays above

CCC(C)(C)c1ccc(CC(C)CN2C[C@@H](C)O[C@@H](C)C2)cc1 (some centres not stated)
not listed: CP237 | CP260
inactive: all other assays above

O=c1oc2c(O)c(O)cc3c(=O)oc4c(O)c(O)cc1c4c23
active: CP237 2 µM | CP260 1.41 µM
inactive: CP265

CC(N)C12CC3CC(CC(C3)C1)C2 (configuration not stated)
active: CP237 5.62 µM
inactive: CP250 | CP252 | CP256 | CP262 | CP266

C[C@@H](NCCCc1cccc(C(F)(F)F)c1)c1cccc2ccccc12
active: CP237 3.55 µM | CP238 11.2 µM | CP247 10 µM | CP252 8.91 µM | CP260 4.47 µM | CP265 11.2 µM
inactive: CP262

CCn1cc(C(=O)O)c(=O)c2cc(F)c(N3CCN(C)CC3)cc21
inactive: CP238 | CP262 | CP266

CC(C)(C)C(=O)OCOP(=O)(COCCn1cnc2c(N)ncnc21)OCOC(=O)C(C)(C)C
inactive: CP247 | CP262 | CP266

CN(Cc1cc(Br)cc(Br)c1N)C1CCCCC1
not listed: CP237 | CP238 | CP260
inactive: all other assays above

N[C@@H](Cc1ccc(O)c(O)c1)C(=O)O
inactive: CP262 | CP266

CC1=CC(=O)c2ccccc2C1=O
inactive: CP238 | CP252 | CP256 | CP262 | CP265 | CP266

CC(C)Cn1cnc2c(N)nc3ccccc3c21
not listed: CP260
inactive: all other assays above

COc1cc([C@@H]2c3cc4c(cc3[C@H](O)[C@H]3COC(=O)[C@H]23)OCO4)cc(OC)c1OC
inactive: CP262
active: CP237 3.16 µM | CP247 10 µM | CP250 8.91 µM | CP256 8.91 µM | CP260 2.82 µM | CP265 2.51 µM

CNC1CCCN(c2c(F)cc3c(=O)c(C(=O)O)cn(C4CC4)c3c2OC)C1 (configuration not stated)
not listed: CP247 | CP266
inactive: all other assays above

CN1CCN(c2c(F)cc3c(=O)c(C(=O)O)cn4c3c2OCN4C)CC1
not listed: CP262
inactive: all other assays above

CCCCOc1ccc(CC(=O)NO)cc1
active: CP237 4.47 µM | CP247 4.47 µM | CP250 2.24 µM | CP252 3.98 µM | CP256 1.41 µM | CP260 2.82 µM | CP262 2.56 µM

Oc1c(Cl)cc(Cl)c2cccnc12
active: CP237 10 µM | CP247 8.91 µM | CP250 12.6 µM
inactive: CP266
